The values below come from PubChem BioAssay AID777 (Sanford-Burnham Center for Chemical Genomics, 2007).

The structures appear in SMILES notation. The whole screen tested about 96,000 compounds, of which about 19,000 (20%) were called active.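 Rule for the calls: active = blocking of liver enzyme CYP2C9 beyond about 50% at 5 µM (limit read from the data); inactive = the rest.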 Not all results are given here.

Sequence of Cytochrome P450 2C9 (Homo sapiens) (P11712 whole entry, looked up): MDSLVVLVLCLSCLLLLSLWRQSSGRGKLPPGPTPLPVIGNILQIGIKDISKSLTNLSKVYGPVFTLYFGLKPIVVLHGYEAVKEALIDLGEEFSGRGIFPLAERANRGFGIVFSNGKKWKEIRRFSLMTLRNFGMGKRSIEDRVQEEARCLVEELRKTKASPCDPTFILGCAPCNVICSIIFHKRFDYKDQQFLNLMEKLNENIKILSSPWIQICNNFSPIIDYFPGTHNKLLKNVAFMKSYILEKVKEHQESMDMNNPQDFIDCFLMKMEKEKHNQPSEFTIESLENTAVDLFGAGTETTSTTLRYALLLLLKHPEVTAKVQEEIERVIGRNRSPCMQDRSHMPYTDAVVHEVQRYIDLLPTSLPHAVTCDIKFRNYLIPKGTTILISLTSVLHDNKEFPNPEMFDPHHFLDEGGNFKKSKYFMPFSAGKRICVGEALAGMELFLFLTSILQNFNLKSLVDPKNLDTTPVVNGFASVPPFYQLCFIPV

The assay addresses Cytochrome P450 2C9 (Homo sapiens) (UniProt P11712). Briefly: blockers of cytochrome P450 2C9 activity – biochemical, luminescence, ADME assay, primary screen (AID 777). The following applies: CYP2C9 Supersomes, luciferin-H conversion, at 5 µM, active compounds read high.
For the compound `Cc1ccc2nc(-c3ccccc3)cc(C(=O)O)c2c1`, the inhibition was 34.4% (inactive). For `CCn1c(Cc2ccccc2)nnc1SCc1nc2ccccc2c(=O)[nH]1` the value was -61.8% (inactive); for `Cc1c(Br)cc(C(=O)N2CCCCCC2)c(C)c1C`, -38.3% (inactive); for `CCOCCOC(=O)C1=C(C)N(C)C(=O)NC1c1ccccc1F` (stereo not given), -10.9% (inactive). For `Cc1ccc(-c2nn(-c3ccccc3)cc2/C=N/NC(=O)c2ccc3c(c2)OCO3)cc1` the value was 76.1% (active); for `Cc1nc(NC(=O)CCC(=O)O)sc1C(=O)N(C)C`, 24.5% (inactive). For `CCCCCCNCCn1cnc2c(N)ncnc21`, the inhibition was -0.6% (inactive). In the case of `COc1ccc2[nH]c(=O)c(CN(CC3CCCO3)C(=O)Nc3ccccc3)cc2c1` (stereo not given), the inhibition was 19.4% (inactive). As to `O=C(c1cccs1)N1CCN(C(=O)N2CCOCC2)CC1`, the inhibition was -2% (inactive). On to `O=c1c2ccccc2nc2n1C(CSc1ccc(Cl)cc1)CN2` (stereo not given), for which the inhibition is -1.6% (inactive). For the compound `CCCNC(=S)NC1CC2CCCC(C1)N2CC(C)C` (stereo not given), the inhibition is -4.2% (inactive). Consider `CSc1nc(C)nc2c1c(=O)n(C)c(=O)n2C`, for which the inhibition is -6.6% (inactive). As for `O=C(NCCCn1ccnc1)Nc1ccc(Cl)cc1Cl`, the figure is 97.7% (active); as for `CCCS(=O)(=O)N1CCC(C(=O)NCCCN(C)Cc2ccccc2)CC1`, 20.7% (inactive). For `O=C(NCc1ccco1)c1sc2cccc(F)c2c1Cl` the value was -26.6% (inactive); for `CCOC(=O)c1ccc(N2C(=O)CC(N(C)Cc3ccccc3)C2=O)cc1` (stereo not given), -9.5% (inactive).

For `Nc1c(C(=O)NCc2ccccc2)nnn1Cc1cccc(Cl)c1`, the inhibition was 19.3% (inactive). As for `COc1ccc(C2Nc3ccccc3C(=O)N2Cc2ccccc2)cc1Cn1nnc2ccccc21` (stereo not given), the figure is 93.5% (active); as for `CCN(CC)Cc1csc2ccc(Br)cc12`, -14.3% (inactive). For `COc1cccc(NC(=O)C2c3cc(OC)c(OC)cc3C(=O)N(C)C2c2cccnc2)c1` (stereo not given) the value was 30.6% (inactive); for `COc1cc(=O)[nH]c(=O)n1C(=O)Cc1ccccc1`, 11.7% (inactive); for `CC1(N2CCOCC2)CC2(O)C(=[N+]1[O-])CCc1nonc12` (stereo not given), 31.8% (inactive). As for `CC1CCCCN1S(=O)(=O)c1ccc(C(=O)Nc2nnc(-c3cccs3)o2)cc1` (stereo not given), the figure is 7.8% (inactive).

Consider `Cc1ccc(OC(=O)c2cc3ccccc3o2)cc1`, for which the inhibition was -2.9% (inactive).

With `CSc1ccc(S(=O)(=O)NC2CCCCC2)cc1`, the inhibition was 17.8% (inactive). Turning to `Cc1cccc(-c2noc(-c3ccc(F)cc3)n2)c1`, the inhibition was 8.5% (inactive). On to `COc1cc2[nH]c(=S)n(Cc3ccc(C)o3)c(=O)c2cc1OC`, for which the inhibition was -0.8% (inactive). For `CN(C)/C=C/c1c(C#N)c(=O)ncn1Cc1ccccc1`, the inhibition was 3.3% (inactive). Take `COc1cccc(OC)c1OCCN1CCN(C(=O)c2ccco2)CC1`: the inhibition was -24.9% (inactive).

Take `Cn1c(=O)[nH]c(=O)c2c1nc(Br)n2CCCCSc1nc2ccccc2o1`: the inhibition was 67.6% (active). On to `Cn1c(NN)nc2sc3c(c2c1=O)CCC3`, for which the inhibition was 68.1% (active). `CCn1ncc(C2=NOC(C(=O)N3CCN(c4ccccc4)CC3)C2)c1C` (stereo not given): the inhibition is -12.4% (inactive). For `CCOc1ccc(S(=O)(=O)N(CC(=O)O)c2ccccc2)cc1` the value was 17.7% (inactive); for `O=C(CN1CCOCC1)N1CCCc2c1c(=O)oc1ccc(OCc3ccccc3)cc21`, 72.5% (active).

Take `O=C1c2ccccc2C(=O)N1CCCc1nc(-c2ccccc2)no1`: the inhibition is 24.2% (inactive). For `COC(=O)Nc1ccc(S(=O)(=O)N(C)CC(F)(F)C(F)F)cc1` the value was 59.2% (active); for `O=C(Nc1ccccc1C(=O)N1CCOCC1)C1CCC(=O)N1C1CCCC1` (stereo not given), -9.2% (inactive).

For the compound `Cn1cc(S(=O)(=O)N2CCN(c3ccc(F)cc3)CC2)c(=O)n(C)c1=O`, the inhibition is -8.1% (inactive).

Consider `Cc1nnc(NC(=O)Cn2c(=O)sc3ccccc32)s1`, for which the inhibition was 67.6% (active).

As for `Cc1nn(-c2ccccc2)c(CC(C)(C)C(=O)O)c1C(=O)O`, the inhibition was -10.3% (inactive). As for `Nc1ccccc1SCc1cc([N+](=O)[O-])cc2c1OCOC2`, the figure is 53.9% (active); as for `CC(=O)N1CC2(C)CN(C(C)=O)CC(C)(C1)C2=O`, -0.1% (inactive); as for `Cc1ccc2nc(-c3ccc(SCC(=O)Nc4cc(C)on4)nc3)[nH]c2c1`, 2.6% (inactive).

For `Cc1ccc(-c2nc(COC(=O)c3c(C)noc3C)cs2)cc1`, the inhibition was 28% (inactive). For `O=C(CCN1C(=O)c2ccccc2C1=O)Nc1cccc(F)c1` the value was 28.8% (inactive). As for `N#Cc1nc(Cc2cccc3ccccc23)oc1NCc1ccc2c(c1)OCO2`, the figure is 63.7% (active). For `NS(=O)(=O)c1ccc(NS(=O)(=O)/C=C/c2ccccc2)cc1` the value was 47.3% (inactive); for `N#Cc1nc(N)nc(N(c2ccccc2)c2ccccc2)n1`, 19.9% (inactive); for `Cc1ccc2oc(=O)c3cnn(CC(=O)N4CCCCCC4)c3c2c1`, 4.4% (inactive).

Consider `CCOc1ccccc1NC(=O)c1cc(S(=O)(=O)N2CCC3(CC2)OCCO3)ccc1F`, for which the inhibition was 6.8% (inactive).

Take `Cc1ccc(C(=O)NNC(=O)OC(C)(C)C)c(Cl)c1`: the inhibition is 1.9% (inactive). For `Cn1nnnc1SCC(=O)Nc1ccccc1C(=O)NC1CC1` the value was 10.7% (inactive). As for `CCn1c(SCC(=O)Nc2cc(C)ccc2C)nnc1-c1cnccn1`, the figure is 1.2% (inactive).

Consider `c1ccc(CCC2=NCCn3cccc32)cc1`, for which the inhibition was 4.5% (inactive). For `COCCNC(=O)C(c1ccc(C)o1)N(Cc1ccccc1)C(=O)Cn1nnc2ccccc21` (stereo not given), the inhibition was 16.2% (inactive).

On to `CCN(CC)S(=O)(=O)c1cc(C(=O)Nc2ccccn2)ccc1C`, for which the inhibition was 38.8% (inactive). As to `c1ccc(CCN2CN=C(Nc3nc4ccccc4o3)NC2)cc1`, the inhibition was 6.5% (inactive). As for `Cc1cc(=O)oc(C)c1C(=O)NCc1ccc(F)cc1`, the figure is 51.6% (active); as for `CCOc1ccc(OCC)c(NC(=O)C(NS(=O)(=O)c2ccc3c(c2)oc(=O)n3C)C(C)C)c1` (stereo not given), 17.9% (inactive). For `Cc1ncc(CC(=O)n2cc(C(=O)c3cc(Cl)ccc3O)cn2)s1`, the inhibition is 81.1% (active). For `Cc1nc2ncnn2c(C)c1CCC(=O)N1CCN(C(=O)c2ccco2)CC1` the value was -8.6% (inactive); for `COc1ccc(C2C(C(=O)Nc3ccccc3OC)=C(C)Nc3nnnn32)c(OC)c1` (stereo not given), 31.8% (inactive); for `O=c1c2ccccc2oc2nc3n(c(=O)c12)CCCS3`, -21.3% (inactive). As for `CC1CCc2c(sc3c2C2=NS(=O)(=O)CCN2C=N3)C1` (stereo not given), the figure is 6.8% (inactive). Consider `CCC1C(C#N)=C(SC)NC2=C1C(=O)CC(C)(C)C2` (stereo not given), for which the inhibition was 19% (inactive). As for `CCCCc1nccn1CCn1ccnc1CCCC`, the figure is -10.5% (inactive); as for `CCOC(=O)N1CCN(C(=O)c2cc3c(-c4ccc(Cl)cc4)nn(C)c3s2)CC1`, 25.5% (inactive). As for `CC(C)OCCCNc1nc2c(c(=O)n(Cc3ccccc3F)c(=O)n2C)n1C`, the figure is 22.3% (inactive); as for `O=C(CSCc1ccc(Br)cc1)Nc1ccc(S(=O)(=O)N2CCCCCC2)cc1`, 56.5% (active).

Turning to `CC1CCCC(C)N1C(=O)CN1CCN(c2nc(-c3ccc(F)cc3)cs2)CC1` (stereo not given), the inhibition is 1.8% (inactive). For `Cc1ccc(C)c(S(=O)(=O)n2cnc3ccccc32)c1`, the inhibition is -14.6% (inactive). With `Cc1ccsc1C(=O)OCC(=O)c1cc(C)n(CC2CCCO2)c1C` (stereo not given), the inhibition is -70.9% (inactive). As for `COC(=O)C(C)C1Sc2ccccc2NC1=O` (stereo not given), the figure is 2.8% (inactive).

As to `Cc1ccccc1CN1CCN(C(=O)c2cccc(F)c2)CC1`, the inhibition was 85.6% (active). `c1ccc(Nc2nc(-c3ccncc3)cs2)nc1`: the inhibition was 92.9% (active). Consider `CCCS(=O)(=O)N1CCCC(C(=O)NCc2ccco2)C1` (stereo not given), for which the inhibition is 0.9% (inactive). For `Cc1ccccc1-c1nnc(SCC(=O)NCc2ccc3c(c2)OCO3)n1C` the value was 88.6% (active). `O=C(Nc1nncs1)c1ccccc1NS(=O)(=O)c1cccs1`: the inhibition is 76.4% (active). Take `O=C1c2oc3ccc(Br)cc3c(=O)c2C(c2cccc(F)c2)N1CCO` (stereo not given): the inhibition was 23.9% (inactive).

Consider `COc1ccc(NC(=O)Cn2nnc(C(=O)NCCc3ccc(OC)c(OC)c3)c2N)cc1`, for which the inhibition was 35.6% (inactive).

In the case of `CCCCC(=O)Nc1nc(C)c(-c2csc(Nc3ccc(Cl)cc3)n2)s1`, the inhibition was 57.3% (active).

Take `CCN(CC)S(=O)(=O)c1ccc2[nH]cc(C(=O)NCCc3ccccc3)c(=O)c2c1`: the inhibition is 22.4% (inactive).

For `CCOc1ccc(-c2nnn(CC(=O)N3CCN(c4ccc(F)cc4)CC3)n2)cc1OCC`, the inhibition was -6.1% (inactive). Regarding `O=C(Cc1ccccc1)N/N=C/c1ccc(Cl)cc1Cl`, the inhibition was 23.1% (inactive). As to `COc1cccc(-n2c(SCC(=O)NC3CCCCC3)nc3n[nH]c(C)c3c2=N)c1`, the inhibition is 19.4% (inactive). For the compound `Cc1onc(-c2ccccc2Cl)c1C(=O)OCC(=O)c1ccccc1`, the inhibition is 65.8% (active). As for `O=[N+]([O-])c1c(NCCO)cc(Sc2nc3ccccc3s2)c2nonc12`, the figure is 12.3% (inactive); as for `O=C(COc1ccc2oc3c(c2c1)CCCC3)Nc1ccccn1`, 2.1% (inactive). As to `CC1CCCC(NC(=O)CSc2nccn2C)C1C` (stereo not given), the inhibition is -4.4% (inactive). As for `O=C(O)CCSc1nnc(-c2ccccc2)n1-c1ccccc1`, the figure is -14.5% (inactive); as for `O=C(CCl)NNc1cccc(Cl)n1`, 10.1% (inactive). For `O=C(c1cccc(C(=O)N2CCc3ccccc32)n1)N1CCc2ccccc21` the value was 8.6% (inactive). Consider `CS(=O)(=O)N1CCN(C(=O)c2cc3ccccc3oc2=O)CC1`, for which the inhibition is -3.6% (inactive).

With `COCCNC(=O)c1ccccc1-c1nc(-c2ccccc2Cl)no1`, the inhibition was 83.9% (active). With `COC(=O)c1cnn2c(C(F)(F)F)cc(-c3ccco3)nc12`, the inhibition is -10.8% (inactive).

Usually inhibition stands for the change of the read-out against control, counted positive when it falls.
